Where “and” joins values, the source holds several entries; their conditions need not be identical. Equal entries are not always repeated. The panel holds about 83,000 compounds, 20% with a hit somewhere; the sample as a whole holds those more often.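 Activity criterion: percent growth below 10, measured after cells in 96-well plates were exposed to a single compound concentration for 48 hours.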 Calls of active or inactive are those of the source.
Each compound was assayed on HL-60(TB) leukemia (assay: NCI-60 one-dose screen, 48 h (100 = growth as untreated, 0 = no growth, -100 = all killed)). Conditions: 10 µM unless noted.

Compound | growth
Nc1nc(Nc2cc(Cl)cc(Cl)c2)nn1S(=O)(=O)c1ccc2ccccc2c1 | 88.6% (inactive)
Cc1nc(Nc2ncc(C(=O)Nc3c(C)cccc3Cl)s2)cc(N2CCN(CCO)CC2)n1 | 107% (inactive) and 35.7% (inactive)
CC1(C)CC2(C)CC(=O)C1C(C(=O)O)C2C(=O)O (stereo not given) | 97.9% (inactive)
CCN(CC)c1ccc(C(=N)c2ccc(N(CC)CC)cc2)cc1 | -23.4% (active)
CN1CCN(Cc2ccc(NC(=O)c3[nH]ncc3Nc3ncnc4[nH]ccc34)cc2)CC1 | -31.4% (active)
Cc1nc(Nc2ccccn2)sc1C(=O)/C=C/c1ccc(Cl)cc1 | -38.8% (active)
COc1cccc(O)c1O | 73.6% (inactive)
COc1cc(/C=C2\C(=O)N(Cc3ccc(Cl)cc3)c3ccccc32)cc(OC)c1OC | -13.5% (active)
CN1CCN(Cc2ccc(NC(=O)c3cncc(C#Cc4cnc(N)c5ccccc45)c3)cc2C(F)(F)F)CC1 | -46.3% (active)
Cc1ccc(C2C3CC4CCCCC4N3[C@@]3(C(=O)Nc4cc(Cl)ccc43)C2C(=O)c2nc3ccccc3[nH]2)cc1 (stereo not given in full) | 1.4% (active)
O=C(OCC1CC2(Cl)C(Cl)=C(Cl)C1(Cl)C2(Cl)Cl)C1C(C(=O)OCC2CC3(Cl)C(Cl)=C(Cl)C2(Cl)C3(Cl)Cl)C2(Cl)C(Cl)=C(Cl)C1(Cl)C2(Cl)Cl (stereo not given) | 89.3% (inactive)
Cc1ccc(Nc2nnc(-c3cc(-c4ccncc4)n(-c4ccccc4)n3)s2)cc1 | 66.3% (inactive)
CC(C)(C)c1nn(-c2ccccc2)c2c1C(=O)CSC(c1ccccc1Cl)N2 (stereo not given) | -2.32% (active)
CN(C)C(C)(C)CC(C)(C)C | 71.8% (inactive)
Cc1ccc2[nH]c3ccccc3c2c1 | 99.7% (inactive)
COc1ccc(-c2cn[nH]c2-c2cc(OC)c(OC)c(OC)c2)cc1N | -17.8% (active) and -10.7% (active)
O=C(O)/C=C/C=C/c1ccccc1 | 106% (inactive) and 112% (inactive)
Nc1c2ccccc2nc2ccccc12 | 21% (inactive) and 9.95% (active) and 47.7% (inactive)
COc1cccc(C(=O)N(c2ccc(F)c(F)c2)C(C(=O)NC(C)(C)C)c2cc3c(C)cc(C)cc3nc2Cl)c1 (stereo not given) | 63.3% (inactive)
CC1(C)NCCC[C@]2(C)[C@H]3CC[C@@H]4[C@H]5[C@H](C(=O)/C=C/c6ccccn6)CC[C@]5(CO)CC[C@@]4(C)[C@]3(C)CC[C@@H]12 | -31.8% (active)

Compound | growth
COc1cc(Nc2c(C#N)cnc3cc(OCCCN4CCN(C)CC4)c(OC)cc23)c(Cl)cc1Cl | 6.54% (active)
Cc1ccc(C(=O)/C(=C/c2ccc([N+](=O)[O-])cc2)S(=O)Cc2ccccc2)cc1 (stereo not given) | 36.8% (inactive)
Cc1ncc(CO)c(C(=O)O)c1O | 84.2% (inactive)
O=C(Nc1ccc(CN2CCc3nc4cc(O)c(O)cc4cc32)cc1)c1ccc(Cl)c(Cl)c1 | 114% (inactive)
COc1cc(C2NC(=O)C(C#N)=C(Nc3cccc(C)c3)S2)ccc1O (stereo not given) | 84% (inactive)
O=C(Nc1ccc(OS(=O)(=O)Cc2ccccc2)cc1)C12CC3CC(CC(C3)C1)C2 | 60.5% (inactive)
COc1ccc(-n2sc(=O)n(Cc3ccc(COC(=O)C(C)c4ccc(CC(C)C)cc4)cc3)c2=O)cc1 (stereo not given) | -43.3% (active)
CC(C)(C)C1=CC(=O)C(C(C)(C)C)=CC1=O | 92.5% (inactive) and 106% (inactive)
COc1cc(C(=O)n2nc(-c3cc(OC)c(OC)c(OC)c3)nc2N)cc(OC)c1OC | 67.7% (inactive)
O=c1c2ccccc2nc2n1Cc1nc3ccccc3c(=O)n1C2 | 100% (inactive) and -60.2% (active)
COC(=O)[C@]1(C)CCC[C@]2(C)[C@H]3C[C@H]4C(C(C)C)=C[C@]3(CC[C@H]21)[C@H]1[C@@H]4[C@@H](OCCC#N)CC[C@@H]1OCCC#N | 2.28% (active)
COc1ccc(NC(=O)C(=O)c2c[nH]c3ccc(F)cc23)cc1 | 79% (inactive)
COc1cc(C2=NN(C=O)C(c3cccc(Nc4ccnc5cc(C(F)(F)F)ccc45)c3)C2)cc(OC)c1OC (stereo not given) | 8.02% (active)
C=C(C)[C@@H]1CC[C@]2(C(=O)N=C=S)CC[C@]3(C)[C@H](CC[C@@H]4[C@@]5(C)CCC(=O)C(C)(C)[C@@H]5CC[C@]43C)[C@@H]12 | -2.27% (active)
c1coc(-c2c3ccc(=[N+]4CCCCC4)cc-3oc3cc(N4CCCCC4)ccc23)c1 | -57.5% (active)
COc1ccc(/C=c2\sc3n(c2=O)C2C(NN=3)N(C)C(=O)N2C)cc1 (stereo not given) | -47.5% (active)
Cc1cccc2nnc(-c3ccccc3)n12 | 99% (inactive)
Nc1ccc(S(=O)(=O)O)c2ccc(N=Nc3ccc(N=Nc4ccc(S(=O)(=O)O)cc4)c4ccccc34)c(O)c12 | 70.5% (inactive)
NCCCCCC(=O)O | 114% (inactive) and 92.6% (inactive) and 77.6% (inactive)
C#CC(C)(O)c1ccc(Cl)cc1 (stereo not given) | 109% (inactive)

From PubChem BioAssay (NCI)
